Measured values: PubChem BioAssay
Values joined by “and” are separate entries in the source; they are usually repeats but may differ in a detail not shown here. Equal entries are not always repeated. Active and inactive are the calls of the source.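 The calls were made as follows, unless noted: active = compounds whose cell count with miR-34 switched on is under 0.7 times the count with it off; inactive = the rest.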

What was measured:
[1] = hESC survival regulators, cell-based (AID 493140; call rule not given here;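 also: cells exposed to compounds for four days before counting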); conditions: human embryonic stem cell survival screen; stronger effect = higher value
[2] = liver-stage malaria parasite growth inhibition, primary screen, cell-based, HepG2, luciferase luminescence, HepG2 viability (AID 624349; in the data active = parasite load remaining mostly below about 12%, no sharp cut-off; inactive = mostly above about 10%;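 also: 100% = mean of DMSO negative control wells on the same plate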); conditions: P. berghei liver stage in HepG2, luciferase luminescence, concentration not given here; parasite load remaining: stronger effect = lower value; viability: measured here: HepG2 viability without parasites
[3] = stimulators of nuclear beta-catenin in C2C12, primary screen, imaging, WNT3A-conditioned medium, mouse C2C12, NPC library (AID 1117326; in the data active = nuclear beta-catenin stimulation mostly above about 4.2%, no sharp cut-off; inactive = mostly below about 10%); conditions: stronger effect = higher value
[4] = stimulators of insulin release from INS-1E, primary screen, cell-based, 5 mM glucose, NPC library (AID 1117329;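 active = compound raises insulin release from rat beta cells at 5 mM glucose, no numeric limit stated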); conditions: rat INS-1E insulin secretion, at 10 µM, stronger effect = higher value
[5] = growth inhibition of GSK3B-pretreated HCT116 cells – cell-based, CellTiter-Glo, 0.2 to 20 µM (AID 1117336;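 active = compounds lowering colon cancer cell viability after pretreatment blocking the GSK3B kinase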); conditions: HCT116 viability after GSK3B inhibitor, at 20 µM, stronger effect = higher value
[6] = inhibition of endothelial tube formation, primary screen, imaging, VEGF stimulated, CD31 staining, tube area, NPC library (AID 1117340;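 active = compound that reduces growth-factor-driven endothelial tube area in a mixed cell culture, no cutoff stated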); conditions: VEGF-stimulated ADSC/ECFC co-culture, at 10 µM, stronger effect = higher value
[7] = glucagon-like peptide 1 release enhancers, primary assay, NCI-H716 cell line, NPC library (AID 1117341;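 active = compound raises GLP1 secretion from the human gut endocrine cells, with no numeric limit stated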); conditions: NCI-H716 cells, at 10 µM, stronger effect = higher value
[8] = HCT116 colon cancer cell growth inhibition, primary screen, CellTiter-Glo luminescence, NPC library (AID 1117342;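 active = compounds that lower survival of HCT116 colon cancer cells in the luminescence readout, no numeric limit stated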); conditions: at 20 µM (top of the series)
[9] = CellTiter-Glo luminescent readout of SW480 viability loss, NPC library primary (AID 1117343;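 active = compounds that lower viability of the colon cancer cells in the luminescence readout, with no numeric limit stated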); conditions: CellTiter-Glo luminescence; at 20 µM (top of the series) unless noted
[10] = decreased DLD-1 cellular survival, CellTiter-Glo luminescent readout, NPC compound collection, primary HTS (AID 1117346;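 active = compounds that lower survival of DLD-1 colon cancer cells in the luminescence readout, no cutoff given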); conditions: DLD-1 viability, CellTiter-Glo luminescence; at 20 µM (top of the series)
[11] = differential killing of epithelial or mesenchymal cells, primary screen, imaging, PC-3E GFP, TEM4-18 mCherry, co-culture (AID 1345086;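 active = compounds killing one labelled cell type while sparing the other, by normalised counts and ratio limits, not self-fluorescent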;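 as to all read-outs here: cells exposed to compound for 72 h before imaging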;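 as to red/green cell ratio (normalised): normalised mesenchymal count divided by normalised epithelial count so high means epithelial killing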); conditions: imaging cell counts, at 1 µM; for red/green cell ratio (normalised): actives lie on both sides, counts scaled to control wells, 1 = unselective
[12] = sensitizers of A549 cells to miR-34 induction, primary screen, imaging, A549 dox-inducible miR-34, nuclei and caspase counts (AID 1347080); conditions: A549 miR-34 inducible, Hoechst nuclei count, 48 h
[13] = survival rescue of mitochondrial mutant cells in low glucose, primary screen, MELAS cybrids, Rieske KO mouse fibroblasts, CellTiter-Glo (AID 1508586;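 active = mean z-score across replicates of 1.96 or higher in either the MELAS or the Rieske mutant cell line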;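 also: z relative to plate mean and SD of compound and empty wells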)
[14] = target: NAD(+) hydrolase SARM1 (Homo sapiens) (UniProt Q6SZW1); assay: SARM1 TIR NADase inhibitors, cell lysate, NAD-Glo luminescence (AID 1508614;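 active = compound whose remaining NAD level is above about 45 nM, limit read from the data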;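 also: higher remaining NAD means stronger inhibition of SARM1 NADase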); conditions: SAM-TIR HEK293T lysate NADase, at 1 µM, stronger effect = higher value
Sequence of NAD(+) hydrolase SARM1 (Homo sapiens) (Q6SZW1 whole entry, looked up): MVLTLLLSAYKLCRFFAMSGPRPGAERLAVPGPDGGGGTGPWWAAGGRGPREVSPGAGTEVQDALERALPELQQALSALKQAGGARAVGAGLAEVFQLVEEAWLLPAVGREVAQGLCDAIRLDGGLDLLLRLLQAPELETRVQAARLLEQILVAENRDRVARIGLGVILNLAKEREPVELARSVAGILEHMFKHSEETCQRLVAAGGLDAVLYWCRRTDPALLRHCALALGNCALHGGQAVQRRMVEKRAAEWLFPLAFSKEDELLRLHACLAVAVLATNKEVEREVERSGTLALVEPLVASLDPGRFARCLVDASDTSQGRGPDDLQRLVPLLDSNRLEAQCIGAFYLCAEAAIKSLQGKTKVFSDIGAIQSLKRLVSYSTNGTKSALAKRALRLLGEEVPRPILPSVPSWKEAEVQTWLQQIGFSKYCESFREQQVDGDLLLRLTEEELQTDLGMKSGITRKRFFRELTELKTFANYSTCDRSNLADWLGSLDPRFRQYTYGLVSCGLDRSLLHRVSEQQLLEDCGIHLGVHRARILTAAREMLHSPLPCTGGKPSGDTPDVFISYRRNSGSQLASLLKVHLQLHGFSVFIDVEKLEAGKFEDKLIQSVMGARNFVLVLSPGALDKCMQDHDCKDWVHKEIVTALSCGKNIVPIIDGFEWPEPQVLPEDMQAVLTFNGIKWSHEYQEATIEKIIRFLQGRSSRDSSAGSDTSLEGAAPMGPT

[15] = measured here: epithelial PC-3E GFP cell survival
[16] = measured here: mesenchymal TEM4-18 mCherry cell survival
[17] = stronger effect = lower value, cell number ratio, induced over uninduced
[18] = measured here: relative caspase fold change +Dox/-Dox
[19] = measured here: total cells with miR-34 induction, stronger effect = lower value
[20] = measured here: total cells without miR-34 induction
[21] = MELAS cybrid survival, CellTiter-Glo 48 h, stronger effect = higher value
[22] = Rieske KO mouse fibroblast survival, CellTiter-Glo 72 h

For CCCCOc1cc(C(=O)OCCN(CC)CC)ccc1N, the survival [1] was 11.5 (inactive), the parasite load remaining [2] was 22.4% (inactive) and 92.2% (inactive) and the viability [2] was 49.5% and 89.9%. The nuclear beta-catenin stimulation ([3]; at 10 µM) was 1.9% (inactive), the nuclear beta-catenin stimulation ([3]; stimulation, at 2 µM) was 3.9% and the insulin secretion stimulation [4] was 50.7% (active). For the same compound, the viability decrease [5] was 45.5% (inactive), the tube area decrease [6] was 14.2% (inactive) and the GLP1 secretion stimulation [7] was 7.1% (inactive). The inhibition of viability [8] was 66% (active), the viability decrease (inhibition) [9] was 51.8% (active) and the viability decrease (inhibition) [10] was 81.6% (active). For the same compound, the red/green cell ratio (normalised) [11] was 0.93 (inactive), the normalised cell number [11, 15] was 1.02 and the normalised cell number [11, 16] was 0.95. The fold change [12, 17] was 0.886 (inactive) and 0.893 (inactive) and 0.93 (inactive), the fold change [12, 18] was 1.39 and 0.433 and 0.883 and the cell count [12, 19] was 8530 and 8120 and 7780. For the same compound, the cell count [12, 20] was 9620 and 9090 and 8360, the z-score [13, 21] was 0.206 (inactive) and -0.26 (inactive) and 0.345 (inactive) and the z-score [13, 22] was -0.405 and -0.149 and 0.0628. The remaining NAD [14] was 10 nM (inactive).
In the case of CN1C(=O)OC(C)(C)C1=O, the survival [1] is reported as 8.08 (inactive), the parasite load remaining [2] is reported as 83.9% (inactive) and 86.8% (inactive) and 50.6% (inactive) and the viability [2] is reported as 107% and 78.1% and 129%. For the same compound, the nuclear beta-catenin stimulation ([3]; at 10 µM) was 1.4% (inactive), the nuclear beta-catenin stimulation ([3]; stimulation, at 2 µM) was -0.1% and the insulin secretion stimulation [4] was 1% (inactive). The viability decrease [5] was 31.5% (inactive), the tube area decrease [6] was 13.2% (inactive) and the GLP1 secretion stimulation [7] was -0.3% (inactive). The inhibition of viability [8] was 28% (inactive), the viability decrease (inhibition) [9] was 54.4% (active) and the viability decrease (inhibition) [10] was 87.4% (active). For the same compound, the red/green cell ratio (normalised) [11] was 0.94 (inactive), the normalised cell number [11, 15] was 0.96 and the normalised cell number [11, 16] was 0.9. For the same compound, the fold change [12, 17] was 0.862 (inactive) and 0.885 (inactive), the fold change [12, 18] was 1.14 and 3.65 and the cell count [12, 19] was 9130 and 11500. For the same compound, the cell count [12, 20] was 10600 and 13000, the z-score [13, 21] was 0.482 (inactive) and the z-score [13, 22] was -0.121. For the same compound, the remaining NAD [14] was 10 nM (inactive).
For CN1C(CCl)Nc2cc(Cl)c(S(N)(=O)=O)cc2S1(=O)=O (stereo not given), the nuclear beta-catenin stimulation ([3]; at 10 µM) was -0.9% (inactive), the nuclear beta-catenin stimulation ([3]; stimulation, at 2 µM) was 1.3% and the insulin secretion stimulation [4] was 2.3% (inactive). For the same compound, the viability decrease [5] was 0.4% (inactive), the tube area decrease [6] was 3.9% (inactive) and the GLP1 secretion stimulation [7] was -2.1% (inactive). The inhibition of viability [8] was -10.4% (inactive), the viability decrease (inhibition) [9] was -2.9% (inactive) and the viability decrease (inhibition) [10] was -20.7% (inactive). For the same compound, the red/green cell ratio (normalised) [11] was 0.93 (inactive), the normalised cell number [11, 15] was 1.23 and the normalised cell number [11, 16] was 1.15. For the same compound, the fold change [12, 17] was 0.914 (inactive) and 0.898 (inactive), the fold change [12, 18] was 1.08 and 0.519 and the cell count [12, 19] was 8680 and 8370. The cell count [12, 20] was 9500 and 9310, the z-score [13, 21] was -0.258 (inactive) and the z-score [13, 22] was -0.124. The remaining NAD [14] was 10 nM (inactive).
In the case of O=C(N/N=C/c1ccc([N+](=O)[O-])o1)c1ccc(O)cc1, the survival [1] is reported as 8.5 (inactive), the parasite load remaining [2] is reported as -8.11% (inactive) and 25.6% (inactive) and the viability [2] is reported as 21.5% and 60.5%. For the same compound, the nuclear beta-catenin stimulation ([3]; at 10 µM) was 18.2% (inactive), the nuclear beta-catenin stimulation ([3]; stimulation, at 2 µM) was 2% and the insulin secretion stimulation [4] was -3% (inactive). The viability decrease [5] was 99.5% (active), the tube area decrease [6] was 26.5% (inactive) and the GLP1 secretion stimulation [7] was 5.1% (inactive). The inhibition of viability [8] was 102% (active), the viability decrease (inhibition) [9] was 67.8% (active) and the viability decrease (inhibition) [10] was 81.1% (active). The red/green cell ratio (normalised) [11] was 0.78 (inactive), the normalised cell number [11, 15] was 1.11 and the normalised cell number [11, 16] was 0.87. For the same compound, the fold change [12, 17] was 0.844 (inactive), the fold change [12, 18] was 1.92 and the cell count [12, 19] was 3090. For the same compound, the cell count [12, 20] was 3660, the z-score [13, 21] was -3.44 (inactive) and the z-score [13, 22] was -1.34. For the same compound, the remaining NAD [14] was 10 nM (inactive).
